# Test system: U-2932
# Experiment: growth inhibition by drug alone (1 - RLU/untreated control) (fraction); higher = stronger inhibition
# Settings: 177Lu-lilotomab satetraxetan 0 ug/ml
# Method: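 U-2932 ABC-DLBCL cells were pretreated or not for 18 h with 1 ug/ml 177Lu-lilotomab satetraxetan (600 MBq/mg), washed and seeded (3000 cells/well) on 384-well plates pre-printed with the Selleck Cambridge Cancer Compound library. Viability was read by RealTime-Glo luminescence on days 3-6 after seeding. Effect = 1 - RLU/mean RLU of the 48 untreated no-drug control wells per plate; Bliss score = (M-E)/(1-Fa), with E the expected Bliss-additive effect.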
Structure (SMILES),"growth inhibition by drug alone (10 nM, time (day): 3)","growth inhibition by drug alone (10 nM, time (day): 4)","growth inhibition by drug alone (10 nM, time (day): 5)","growth inhibition by drug alone (10 nM, time (day): 6)","growth inhibition by drug alone (1000 nM, time (day): 3)","growth inhibition by drug alone (1000 nM, time (day): 4)","growth inhibition by drug alone (1000 nM, time (day): 5)","growth inhibition by drug alone (1000 nM, time (day): 6)"
Oc1ccc(Nc2nc(-c3ccc(Cl)cc3)cs2)cc1,0.0714,0.0415,-0.0308,-0.079,0.00763,0.0746,-0.00976,-0.13
COc1cc2nccc(Oc3ccc(NC(=O)NC4CC4)c(Cl)c3)c2cc1C(N)=O [E7080 (Lenvatinib)],-0.0768,-0.0782,-0.0262,0.0583,-0.0598,-0.0139,-0.0471,0.0893
O=C(O)C1(C(=O)O)CCC1.[NH2-].[NH2-].[Pt+2] [Carboplatin],0.0266,-0.0103,-0.0119,-0.000763,-0.0124,-0.0343,-0.0455,0.00969
O=C1[C@H](CC[C@H](O)c2ccc(F)cc2)[C@@H](c2ccc(O)cc2)N1c1ccc(F)cc1 [Ezetimibe (Zetia)],0.207,0.167,0.0126,-0.0222,0.1,0.113,0.0388,-0.0102
CNC(=O)c1cc(Oc2ccc(NC(=O)Nc3ccc(Cl)c(C(F)(F)F)c3)c(F)c2)ccn1 [Regorafenib (BAY 73-4506)],0.146,0.0913,0.0627,-0.0165,0.26,0.284,0.302,0.217

# From the supplement of paper PMC6897291
